# Columns and labels:
# Experiment in all cases: PBM binding z-score (relative to random genomic background probes); higher = stronger binding; sequences stand for … in GC…GCGATTGACAGCGTAGAATGAAGG
# [1] = tested on: PPARg:RXRa DBDmut IVT, anti-RXR (DBD mutation: RXRa K156A/R161A, NR concentration 270 nM, RXRa partner concentration 90 nM)
# How it was run: (§1)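 Scanned fluorescence from custom Agilent 4×180K protein-binding microarrays was regression-normalized. Binding z-scores use random background probes as reference. Ligand-free nuclear receptor dimers were incubated on the arrays for 1 h and detected with antibodies against each partner (one per run).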
# [2] = tested on: PPARg:RXRa IVT, anti-PPARg (NR concentration 270 nM, RXRa partner concentration 90 nM)
# How it was run: as §1
# [3] = tested on: PPARg DBDmut:RXRa IVT, anti-PPARg (DBD mutation: PPARg1 K132A/R137A, NR concentration 270 nM, RXRa partner concentration 90 nM)
# How it was run: as §1
# [4] = tested on: PPARg DBDmut IVT, anti-PPARg (DBD mutation: PPARg1 K132A/R137A, NR concentration 270 nM)
# How it was run: as §1
# [5] = tested on: PPARg homodimer (NR concentration 180 nM)
# How it was run: as §1
# [6] = tested on: PXR:RXRa (NR concentration 270 nM, RXRa partner concentration 90 nM)
# How it was run: as §1
# [7] = tested on: PXR homodimer (NR concentration 270 nM)
# How it was run: as §1
# [8] = tested on: RARa:RXR (NR concentration 270 nM, RXRa partner concentration 90 nM)
# How it was run: as §1
# [9] = tested on: RARa homodimer (NR concentration 270 nM)
# How it was run: as §1
# [10] = tested on: RARb:RXRa (NR concentration 270 nM, RXRa partner concentration 90 nM)
# How it was run: as §1
Sequence,PBM binding z-score [1],PBM binding z-score [2],PBM binding z-score [3],PBM binding z-score [4],PBM binding z-score [5],PBM binding z-score [6],PBM binding z-score [7],PBM binding z-score [8],PBM binding z-score [9],PBM binding z-score [10]
TCTAGTTGGTCCCGGAGGTCACACACGACGGGTA,1.7,1.82,0.461,1,2.76,4.18,1.4,4.64,1.21,3.41
AGTCAAAGTTAACTAGGTAACGTAAGATTCAGCT,3.88,4.72,1,1.26,0.27,-0.0411,-0.0667,0.226,0.167,0.61
ATCGAAAGGTCGAGGTGAGTCTAGAGAAAGGGAA,0.536,2.56,0.697,0.961,1.92,3.05,0.144,3.67,0.714,4.31
TCTTGTATATCAATAGAGGTTAAGAAAGTGCGCT,1.98,1.05,0.574,1.14,0.383,3,0.496,1.54,0.672,0.997
ATATGTAGGTTACATCCGGGTCAATCAGGCTATG,6.83,7.41,2.24,2,1.63,2.93,0.984,3.51,0.955,2.32
ACTAGCAGGCCAAGTTTGGGTCACCCAAACAAAG,0.771,1.58,-0.22,-0.356,0.716,1.08,-0.637,1.89,-1.22,2.06
ATCTAAAGGTCGAGGTGAGTATAGAGAAAGGGAA,0.937,2.41,1.38,1.16,2.16,2.7,1.07,3.32,1.18,4.33
CGTCCAAGGTCAGCAGGTCAGTGAAAGCGACGTG,2.94,3.8,0.0823,-0.0279,3.81,3.7,0.523,4.76,0.465,5.34
CGTCCAAGGTCGATGCTAGGTCAGTGAAAGCATT,0.324,0.816,-0.113,-0.767,1.54,2.04,0.704,2.49,-0.458,2.92
ATCTCTAGGTAACAAGTACAGTGAAAGAGAGGAC,2.78,2.91,1.63,0.83,0.76,0.221,0.657,0.485,1.28,0.624
TTACCACGGTGAGCTGAGGTCGTTGATCCAACTC,-0.205,0.363,-0.296,-0.157,-0.455,2.07,0.241,1.07,-0.639,0.544
CCTGTTAGGTCATGGTCAGCTAATCTACAGTATG,3.41,2.86,0.756,1.29,2.12,1.77,0.504,2.9,0.828,4.16
TATTGTAGATCAATAGAGGTTAAGAAAGTGCGCT,0.44,1.78,1.72,1.55,0.993,3.04,0.513,1.71,1.1,0.903
GATACAGGGTCAGCTAGATGCCAGAGTATGGAAA,1.35,2.42,0.251,0.266,3.16,2.14,-0.221,3.4,0.348,3.98
CCGACTGGGGCAAGGTTACCATAACGCACAGCCA,3.29,3.67,-0.449,-0.891,0.674,0.267,-0.266,0.99,0.394,1.75
AGGATGAGGTTATACGTAGATCAGGGAAGAAAGT,0.241,0.698,1.41,0.577,1.34,1.6,1.47,1.71,1.01,1.77
CGCGAAAGGTCGGTTGAGGTGAGTATACGGATAA,0.0113,0.699,0.0036,-0.174,0.986,3.35,-0.075,3.62,0.138,3.08
GAATATAGGTAATACAAGGTGAAAGTCCGATTGT,6.67,6.08,2.27,1.21,1.32,0.776,0.722,1.33,1.55,0.909
CCTACTGGGCCAAAAAGGGCATTGATGCCGATAA,3.27,2.46,-1.19,-0.893,0.55,-0.0509,-0.102,-0.0363,-0.572,1.49
TCTCCTAGGTCAACGATGGTCAGCTAATCTGCTA,4.1,4.22,0.539,1.02,2.22,2.36,-0.309,2.66,0.663,4.28
TTACCAAGGTGAGCTGTGGTCGTTGATCCAACTC,1.27,1.57,0.175,0.327,-0.41,0.219,-0.79,-0.0403,-0.989,1.04
TCTGCTAGGTCAAAGATGGTCAGCTAATCTGCTA,4.67,3.96,0.246,0.394,0.4,1.59,-0.802,2.44,-0.95,3.83
CCAGACAGGTGAGAAGCTAACTCAGCCTCGATTA,1.24,0.141,-0.708,-1.08,0.381,-0.471,-0.163,-0.265,0.766,0.227
GCGACTGGGGCAAAGCAGGTCACCATAAGGTTGG,3.8,4.81,0.568,-0.842,1.51,3.05,-0.164,2.96,-0.0737,2.42

# From the supplement of paper PMC6555819
